Rows were chosen to be rich in hits. Some 3% of all compounds tested hit in one or more screens of this group.
Tau fluor cs: counter-screen for tau fibril formation inhibitors; tau K18 P301L Alexa594 fluorescence, heparin fibrillization; actives 0.93% (n = 280,000); Potency, µM (doses to about 57.7 µM), for the others: top-dose activity change, negative = decrease; also: nearly all actives have a fitted effect of over 55% in size
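Human tau K18 P301L (15 uM unlabeled, 0.24 uM Alexa 594-labeled) in 100 mM sodium acetate pH 7 with 20 uM heparin, 6 hr at 37 C. ThT 30 uM added, 1 hr ambient; Alexa 594 FP and total fluorescence read at 555/632 nm.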
Tau FP inhib: blocks human tau fibril formation measured by polarization. K18 P301L tau heparin fibrillization, Alexa594 FP, 6 h. Potency, µM (titrated, usually from 57.7 µM), without a hit: top-dose activity, negative = inhibition, actives largely listed as inhibitors. actives 0.39% (n = 280,000); also: nearly all actives have a fitted effect of over 55% in size
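Quantitative HTS format: compounds meet 15 uM recombinant K18 P301L tau and Alexa 594-tau tracer in 100 mM sodium acetate pH 7; 20 uM heparin triggers fibrillization at 37 C over 6 hr; FP gives the signal.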
TR SRC2 fluor cs: Texas Red fluorescence interference in TRb-SRC2 counter-screen; Potency, µM (series often up to 106 µM), without a hit: top-dose fluorescence change, negative = quenching; actives 0.29% (n = 280,000); TRb/SRC2 Texas Red total fluorescence interference; active = well fitted curve in either direction with a large enough effect; inconclusive = small, poorly fitted or top-dose-only effect
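Flags fluorescent or light-absorbing compounds by total fluorescence, S + 2P, at 555 nm excitation and 632 nm emission. Mixture: 20 nM Texas Red SRC2 peptide, 0.6 uM human TRb LBD, 1 uM T3, 5% DMSO; compound exposure 5 h at ambient temperature.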
Tau ThT inhib: tau fibrillization inhibition (ThT binding). P10636. recombinant tau K18 P301L (four-repeat tau fragment), heparin-induced fibrillization, ThT fluorescence. Potency, µM (series often up to 57.4 µM), for the others: top-dose activity, negative = inhibition, hits mostly inhibitors. actives 2.1% (n = 270,000). AID 1460; also: nearly all actives have a fitted effect of over 55% in size
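Aggregation was driven by heparin (20 uM final) acting on recombinant tau […] bearing P301L in 100 mM sodium acetate pH 7; fibrils were detected with Thioflavin T.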
TRb-SRC2 inh: inhibitors of human thyroid hormone receptor beta-SRC2 interaction. Potency, µM (series often up to 106 µM), without a hit: at the top dose activity change, negative = inhibition, hits mostly inhibitors. actives 0.065% (n = 280,000). P10828. TRbeta-SRC2 peptide binding, fluorescence polarization; receptor liganded with 1 µM T3;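 also: plate controls were bound peptide for no effect and peptide without receptor for full effect; nearly all actives have a fitted effect of over 50% in size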
Target sequence (P10828 whole entry, looked up): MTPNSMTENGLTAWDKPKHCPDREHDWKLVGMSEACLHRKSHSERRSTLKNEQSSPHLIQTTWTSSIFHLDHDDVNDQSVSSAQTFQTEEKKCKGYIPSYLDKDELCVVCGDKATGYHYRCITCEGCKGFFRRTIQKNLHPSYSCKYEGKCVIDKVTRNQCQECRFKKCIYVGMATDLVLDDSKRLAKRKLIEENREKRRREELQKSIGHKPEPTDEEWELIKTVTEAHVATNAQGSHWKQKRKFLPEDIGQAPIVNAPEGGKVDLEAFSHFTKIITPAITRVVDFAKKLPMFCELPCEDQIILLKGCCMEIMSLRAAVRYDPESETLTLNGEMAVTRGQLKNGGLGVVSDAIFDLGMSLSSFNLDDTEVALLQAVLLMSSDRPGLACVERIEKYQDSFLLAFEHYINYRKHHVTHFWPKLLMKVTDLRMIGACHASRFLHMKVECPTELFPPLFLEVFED
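Read-out is fluorescence polarization (555 nm excitation, 632 nm emission) of a Texas Red SRC2 coactivator peptide; loss of signal reflects blocked binding to human TRb ligand-binding domain in the presence of 1 uM T3.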
Starred values were filed as active, the others as inactive; ? = inconclusive; . = no result shown; [ ] = remark or other dose. Unless noted, calls follow the shape of the dose curve; as a rule, active = well fitted curve in the direction sought with a large enough effect; inconclusive = small, poorly fitted or top-dose-only effect, or another doubt; inactive = no such curve, though single readings can be large; an effect the other way counts as inactive or inconclusive. Unless noted, % is scaled to controls: 0 for no effect and ±100 for the full control effect; potency is read from the fitted curve at half-maximal effect.

SMILES	Tau fluor cs	Tau FP inhib	TR SRC2 fluor cs	Tau ThT inhib	TRb-SRC2 inh
Cc1ccccc1Oc1cc(-n2ncc(Cl)c(Cl)c2=O)ncn1	-12%	?	-2%[53 µM]	10µM*	0%[53 µM]
CCN(CC)S(=O)(=O)c1cccc(NC(=O)Nc2cccc(C(F)(F)F)c2)c1	?	7.9µM*	-6%	-14%	-6%
O=C(Nc1ccccc1)/C(=C\c1cccs1)NC(=O)c1ccccc1	-1%	-7%	0.028µM*[quencher]	-2%	-13%
Cc1cc(C)c(/C=C/c2onc(C)c2S(=O)(=O)N2CCC(C(=O)NCCc3ccccc3)CC2)c(C)c1	-12%	7%	-2%	9%	2%
COc1ccc(N2CCN(C(=O)CSc3c4c(nc5ccc(Cl)cc35)CCCC4)CC2)cc1	?	-5%	-1%	14µM*	-1%
COc1cccc(Nc2ccccc2C(=O)O)c1	-3%	-5%	1%	-8%	2%
CSc1nc(O)c(C(c2cccc([N+](=O)[O-])c2)c2c(O)nc(SC)[nH]c2=O)c(=O)[nH]1	-28%	?	-5%	11µM*	-2%
CCCN1CCC(=NNc2ccc(S(=O)(=O)N3CCOCC3)cc2[N+](=O)[O-])CC1	-11%	4%	1%	0%	-7%
COc1ccc(NC2=NC(=S)N(c3ccccc3C)C23CCCCC3)cc1	-12%	10%	-3%	-14%	-6%
COc1ccc(/C=C2\COc3ccccc3C2=O)cc1OC	7%	2%	-3%	?	-6%
CCN1CCN(c2csc3ccc(F)cc3c2=O)CC1	-5%	4%	2%	?	7%
Oc1c(Cl)cc(Cl)cc1C=Nc1ccccc1N1CCCC1	?	-13%	-4%	22µM*	6%
COc1cccc([C@@H]2Oc3ccc(OC)cc3/C(=N/O[C@@H](C)CN3CCCCc4nc(C)c(C)cc43)[C@@H]2O)c1	-19%[11.6 µM]	-2%[11.6 µM]	3%[11.2 µM]	-16%[11.5 µM]	3%[11.2 µM]
Cc1ccc(S(=O)(=O)CCC(=O)Nc2cccc([N+](=O)[O-])c2)cc1	-13%	-8%	1%	-4%	-2%
COc1cc(OC)c(C2CC(=O)N3CN(c4ccccc4)CSC3=C2C#N)cc1OC (stereo unspecified)	-25%	35µM*	0%	28µM*	3%
COc1ccc(Nc2ncc(C(=O)Nc3cc(Cl)c(OC)cc3OC)c3ccccc23)cc1	?	?	-2%	-20%	9%
O=C(O)COc1ccc(/C=C/c2ccc3cccc([N+](=O)[O-])c3n2)cc1	-16%	10%	-14%	7.9µM*	1%
CCCC(=O)NC(NC(=S)Nc1ccc(S(N)(=O)=O)cc1)C(Cl)(Cl)Cl (stereo unspecified)	-5%	-5%	-2%	1%	5%
CCN(CC)c1ccc(/C=N/N2CCN(c3ccccn3)CC2)cc1	?	0%	2%	1.3µM*	-6%
O=C(Nc1nnc(S(=O)(=O)N2CCCCCC2)s1)c1ccccc1Br	?	2%	-2%	?	-9%
O=C(/C=C/c1cccc([N+](=O)[O-])c1)c1ccccc1	-8%	10%	-1%	?	-4%
CCCCCCCCOc1ccccc1C(=O)Nc1ccc(C(=O)OCC[N+](C)(CC)CC)cc1	.	.	-2%	.	3%
O=C(/C=C\c1ccccc1)c1ccccc1O	-1%[11.6 µM]	-2%[11.6 µM]	1%[11.2 µM]	-9%[11.5 µM]	5%[11.2 µM]
CC1=CC(C)(C)n2c(O)c(N=N)c3cc(C)cc1c32	?	?	-1%	28µM*	-2%
COc1ccc(C)cc1Nc1nc2c(S(=O)(=O)c3cc(C)ccc3C)nnn2c2ccsc12	-10%	3%	-4%	-5%	-13%
Nc1c(C(=O)O)cnc2c(-c3ccc(Cl)cc3)cnn12	-10%	-5%	-13%	?	-1%
O=[N+]([O-])c1cc(C(F)(F)F)ccc1NCCc1c[nH]c2ccccc12	10µM*[quencher]	-2%	-2%	13µM*	-16%
CCOc1ccccc1/C=C/c1onc(C)c1S(=O)(=O)N1CCC(C(=O)N2CCCCC2)CC1	-4%	5%	-2%	-3%	0%

Bioassay records deposited in PubChem by National Center for Advancing Translational Sciences (NCATS).
